Out of some 360,000 compounds screened, about 270 (0.075%) were called active. Where a call stands in place of a potency, no number is given. Calls come from the whole dose curve; as a rule, active = well fitted activation curve with a large enough effect; inconclusive = small, poorly fitted or top-dose-only effect; inactive = no such curve, though single readings can be large or run the other way. The sample as a whole holds a higher share of actives than the screen did.
Potency is the fitted concentration of half-maximal effect.

The target of this test is Rap guanine nucleotide exchange factor 3 (Homo sapiens) (UniProt O95398). Kind of test: qHTS for Agonist of cAMP-regulated guanine nucleotide exchange factor 3 (EPAC1): primary screen. Note: nearly all actives have a fitted effect of over 60% in size. The conditions noted are these: biochemical assay; series mostly up to 154 µM. From the text: In multi-cellular eukaryotic organisms, the effects of cAMP are transduced by two ubiquitously-expressed intracellular cAMP receptors, the classic protein kinase A/cAMP-dependent protein kinase (PKA/cAPK) and the more recently discovered exchange protein directly activated by cAMP/cAMP-regulated guanine nucleotide exchange factor (EPAC/cAMP-GEF). Both PKA and EPAC are ubiquitously expressed in all tissues, and an increase in intracellular cAMP levels will lead to the activation of both PKA and EPAC. Therefore, careful dissections of the individual role and relative contribution of EPAC and PKA within the overall cAMP signaling in various model systems are critical for further elucidating the mechanism of cAMP signaling. To date no EPAC-specific antagonists and agonist, as well as isoform-specific agonists have been reported, and developing EPAC-specific pharmacological probes to determine the physiological functions that EPAC play in the overall cAMP-mediated signaling remains a major challenge within the research field. Furthermore, identified regulators of EPAC may lead to new mechanism-based therapeutic strategies specifically targeting the EPAC / cAMP-signaling components as EPAC has been implicated to play important roles in major human pathological conditions such as diabetes, heart disease, and cancer.
Chain of Rap guanine nucleotide exchange factor 3 (Homo sapiens) (O95398 whole entry, looked up): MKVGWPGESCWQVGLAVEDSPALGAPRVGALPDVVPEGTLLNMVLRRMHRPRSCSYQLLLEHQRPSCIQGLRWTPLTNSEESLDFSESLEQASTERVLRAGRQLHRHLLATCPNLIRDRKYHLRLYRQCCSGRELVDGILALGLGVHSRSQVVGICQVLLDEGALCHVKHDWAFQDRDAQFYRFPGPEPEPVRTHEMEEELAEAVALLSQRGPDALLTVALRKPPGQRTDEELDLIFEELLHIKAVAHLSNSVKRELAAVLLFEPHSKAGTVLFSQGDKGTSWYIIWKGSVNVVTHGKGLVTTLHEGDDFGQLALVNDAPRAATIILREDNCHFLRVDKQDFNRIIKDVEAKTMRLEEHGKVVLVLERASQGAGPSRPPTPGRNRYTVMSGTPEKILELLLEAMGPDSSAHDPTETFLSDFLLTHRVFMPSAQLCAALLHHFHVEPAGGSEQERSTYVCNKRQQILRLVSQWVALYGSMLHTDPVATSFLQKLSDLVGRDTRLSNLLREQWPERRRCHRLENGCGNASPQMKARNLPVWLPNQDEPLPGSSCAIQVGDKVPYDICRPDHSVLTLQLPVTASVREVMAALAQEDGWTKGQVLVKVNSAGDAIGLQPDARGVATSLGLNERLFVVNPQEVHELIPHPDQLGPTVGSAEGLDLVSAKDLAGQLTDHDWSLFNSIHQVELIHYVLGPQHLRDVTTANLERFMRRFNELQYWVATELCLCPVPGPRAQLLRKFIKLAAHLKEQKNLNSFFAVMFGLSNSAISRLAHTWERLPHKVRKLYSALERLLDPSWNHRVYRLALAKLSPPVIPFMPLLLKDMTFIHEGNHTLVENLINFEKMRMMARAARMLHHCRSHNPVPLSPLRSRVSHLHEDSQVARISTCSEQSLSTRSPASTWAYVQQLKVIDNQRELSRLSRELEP
This qHTS will be used to screen the Molecular Libraries Small Molecule Repository (MLSMR) as a concentration-titration series using the NCGC unique quantitative screening (qHTS) platform to find activators for EPAC1. In addition, this assay will also be used as a counterscreen for the EPAC2 qHTS. This fluorescent based assay is developed and validated for EPAC1 that measures exchange using EPAC effector Rap1 complex with BODIPY-GDP, a GDP analog with a tethered fluorophores. Activators are identified by monitoring the change in fluorescence signal as the exchanged free BODIPY-GDP has a reduced fluorescence compared to Rap1-bound BODIPY-GDP. Increase in signal (activation) is the desired outcome for the EPAC1 agonist while no activity in this assay is desired for the EPAC2 agonist counterscreen.
[1] de Rooij, J., Zwartkruis, F. J., Verheijen, M. H., Cool, R. H., Nijman, S. M., Wittinghofer, A., and Bos, J.L. (1998) Nature 396, 474-477
NIH Chemical Genomics Center [NCGC]
NIH Molecular Libraries Probe Centers Network [MLPCN]
Assay Submitter (PI): Xiaodong Cheng, The University of Texas Medical Branch
Briefly, three uL of reagents (100 nM EPAC1, 250 nM RAP1B-BODIPY-GDP, 50 uM GDP) were dispensed into a 1536-well Greiner black solid-bottom medium binding assay plate. Controls and test compounds (23 nL) were transferred to the plate via a Kalypsys pin tool equipped with a 1536-pin array. The plates were centrifuged at 1,000 rpm for 15 seconds followed by 5 minute incubation at room temperature. The assay plates were read at 5 minute intervals for 30 minutes in the ViewLux plate reader using 480nm excitation and 540nm emission filters. The results were normalized to the agonist positive control of 6.5 mM cAMP.
On the technique in general: Quantitative high-throughput screening tests each substance at several concentrations.
As for `NS(=O)(=O)c1cc(C(=O)OCC(=O)NNC(=O)c2ccccc2)ccc1Cl`, the Potency result was “inactive”.

Turning to `COc1ccc([N+](=O)[O-])cc1NC(=O)C(C)OC(=O)C1c2ccccc2Oc2ccccc21` (stereo not given), the Potency result is “inactive”.

Regarding `O=C(O)c1cccnc1NC1CCCC1`, the Potency result was “inactive”.

On to `Cc1ccc(OCC(=O)Nc2ccccc2Sc2ccc(Cl)cc2)c([N+](=O)[O-])n1`, for which the Potency result is “inactive”.

In the case of `COC(=O)C(C(=O)Nc1cccc(C)n1)C1CCCCCC1` (stereo not given), the Potency result was “inactive”.

Consider `Cc1cc(Cl)ccc1NNC(=O)c1snnc1C`, for which the Potency entry was “inactive”.

`Cc1ccc(CNC(=O)c2cccc3c2C(=O)c2ccc(N4CCC(C)CC4)cc2S3(=O)=O)cc1`: the Potency is 89.1 µM (active).

`Cc1sc2ncn(CC(=O)NCCCC(=O)N(C)Cc3ccccc3)c(=O)c2c1C`: the Potency result is “inactive”.

On to `CC(=O)Nc1ccc(S(=O)(=O)N(C)CC(=O)NCCC2=CCCCC2)cc1`, for which the Potency entry was “inactive”.

With `Cc1ccc(-c2nc(C)sc2CC(=O)OCC(=O)Nc2c(F)cccc2F)cc1`, the Potency entry is “inactive”.

Consider `COc1ccc(-n2c(SCC(=O)Nc3ccc4c(c3)OCO4)nnc2C(C)N2CCCCC2)cc1` (stereo not given), for which the Potency result was “inactive”.

With `CCn1cc(CN2CCN(CC(C)(C)C)C(CCO)C2)c2ccccc21` (stereo not given), the Potency entry was “inactive”.

As for `CCC1CCCCN1C(=S)Nc1ccc(S(=O)(=O)Nc2ncccn2)cc1` (stereo not given), the Potency result is “inactive”.

On to `O=C(COc1ccccc1)N1CCN=C1SCc1cccc(F)c1`, for which the Potency result was “inactive”.

As to `CCOC(=O)c1ccccc1NC(=O)COC(=O)C(Cc1c[nH]c2ccccc12)NC(C)=O` (stereo not given), the Potency is 112 µM (active).

Turning to `COc1ccccc1NC(=O)CSc1nnc(CNC(=O)c2ccccc2F)o1`, the Potency result is “inactive”.

Regarding `Cc1ccsc1-c1nc(CSCC(=O)NCCN2CCCC2)c(C)o1`, the Potency result was “inactive”.

In the case of `O=C(O)CSCNC(=O)CC12CC3CC(CC(C3)C1)C2`, the Potency entry is “inactive”.

On to `CCOC(=O)c1ccccc1NC(=O)COC(=O)CCC(=O)N1CCOCC1`, for which the Potency result was “inactive”.

Regarding `CC(Cc1cccs1)NC(=O)c1cccc(Cl)c1` (stereo not given), the Potency entry was “inactive”.

Consider `Cn1c(=O)[nH]c(=O)c2c1nc(N(CCO)Cc1ccccc1)n2Cc1ccccc1Cl`, for which the Potency result was “inactive”.

For `C[C@@H]1CN([C@H](C)CO)C(=O)c2cc(NC(=O)NC3CCCCC3)ccc2O[C@H]1CN(C)S(C)(=O)=O`, the Potency result is “inactive”.

For `COC(=O)C(Cc1c[nH]c2ccccc12)NC(=O)CCNC(=O)c1ccco1` (stereo not given), the Potency result was “inactive”.

In the case of `O=c1c2ccccc2ccc2ccc(P(=O)(O)O)cc12`, the Potency entry was “inactive”.

In the case of `O=C(c1cnn2ccccc12)N1CCc2ccccc21`, the Potency result is “inactive”.

For the molecule `Nc1ccc2nc3c(=O)[nH]c(=S)[nH]c3nc2c1`, the Potency was 89.1 µM (active).

Consider `COc1ccc(-c2cc(NC=O)c3ncc(-c4ccccc4)n3c2)cc1OC`, for which the Potency entry was “inactive”.

`COc1cc(OC)cc(C(=O)NCC(=O)N2CCCCCCC2)c1`: the Potency entry is “inactive”.

`CC(=O)Nc1ccc(NC(=O)CN2C(=O)COc3ccc(S(=O)(=O)N4CCCCC4)cc32)cc1`: the Potency entry is “inactive”.

For the molecule `CCOC(=O)N1CCC(N(CCOC)C(=O)Nc2ccc(C)c(C)c2)CC1`, the Potency entry was “inactive”.

Consider `Cc1ccsc1CNn1cnnc1SCc1ccccc1F`, for which the Potency entry is “inactive”.

As for `CN(C)c1ccc(C2Nc3ccccc3C(=O)N2NS(=O)(=O)c2ccccc2)cc1` (stereo not given), the Potency entry is “inactive”.

For the molecule `CCOC(=O)C1CCN(Cc2ccc(-c3ccccc3)cc2)CC1`, the Potency entry was “inactive”.

As for `Cc1ccc(CCNC(=O)C2CCN(S(=O)(=O)N3CCCC3)CC2)cc1`, the Potency entry was “inactive”.

As for `CCCCNC(=O)N1CCCC(N(C)CCc2ccc(OC)c(OC)c2)C1` (stereo not given), the Potency result is “inactive”.

In the case of `CCCn1c(C)cc(/C=C(\C#N)C(=O)OCC(=O)N(C)c2c(N)n(Cc3ccccc3)c(=O)[nH]c2=O)c1C`, the Potency entry is “inactive”.

Turning to `CC(NC(=O)CCC(=O)N1CCN(S(=O)(=O)c2ccc(Cl)cc2)CC1)c1ccccc1` (stereo not given), the Potency result was “inactive”.

With `COc1cc(NS(=O)(=O)c2ccc(N/C=C(\C=O)c3nc4cc(Cl)ccc4o3)cc2)nc(OC)n1`, the Potency result was “inactive”.

Take `COC(=O)c1cc(NC(=O)CN2CCC(C(N)=O)(N3CCCCC3)CC2)cc(C(=O)OC)c1`: the Potency result was “inactive”.

In the case of `CC(=O)Nc1ccc(S(=O)(=O)N2CCN(C(=O)c3ccccc3F)CC2)cc1`, the Potency entry is “inactive”.

As for `CCOC(=O)[C@]12CCCC=C1N(Cc1ccc(Cl)cc1Cl)C(=O)[C@H](CC(=O)N1CCCCC1)C2`, the Potency entry was “inactive”.

Consider `CC1(C)CC(=O)c2c(n(S(=O)(=O)c3ccccc3)c3ccc(NS(=O)(=O)c4ccccc4)cc23)C1`, for which the Potency result is “inactive”.

For the molecule `Cc1cc(NC(=O)/C=C/C(=O)N(c2ccccc2C)C(C(=O)NC2CCCC2)c2ccc(F)cc2)no1` (stereo not given), the Potency result was “inactive”.

In the case of `CCOc1ccc(NS(=O)(=O)c2ccc(Cl)c(C(=O)N(C)Cc3cccnc3)c2)cc1`, the Potency result was “inactive”.

Consider `COC(=O)c1ccccc1NC(=O)CSc1nc2c(c(=O)[nH]1)CCC2`, for which the Potency result is “inactive”.

For `Cn1cnc([N+](=O)[O-])c1Nc1ccccc1O`, the Potency entry was “inactive”.

`O=C(O)CCCCCCCCCC[n+]1ccccc1`: the Potency entry was “inactive”.

In the case of `COc1ccc2c3c1O[C@H]1C[C@@H](O)C=C[C@@]31CCN(C)C2`, the Potency result was “inactive”.

With `COc1cc(C(=O)NCC(c2ccco2)N2CCCC2)ccc1OCc1ccccc1` (stereo not given), the Potency result was “inactive”.

Turning to `O=C(NCCC1CCCCN1S(=O)(=O)c1ccc(Cl)cc1)C(=O)NCc1ccco1` (stereo not given), the Potency was 50.1 µM (active).

As to `C=CCNC(=O)COC(=O)CNC(=O)c1cc(Cl)cc([N+](=O)[O-])c1`, the Potency result is “inactive”.

For `O=c1cccc(-c2ccc(Br)cc2)o1`, the Potency entry was “inactive”.

For `COc1ccc(N2CCN(C(CNS(=O)(=O)c3ccc(C)cc3)c3ccccc3)CC2)cc1` (stereo not given), the Potency entry is “inactive”.

Take `CN1C(=O)c2cccc3c(N)ccc(c23)C1=O`: the Potency was 126 µM (active).

Regarding `CC(=O)N[C@H]1[C@H]([C@H](O)[C@H](O)CO)OC(C(=O)O)=C[C@@H]1O`, the Potency entry was “inactive”.

Turning to `Cc1nn2c(NCCN(C)C)c3c(nc2c1-c1ccccc1)CCC3`, the Potency result was “inactive”.

With `C=CCN1CCN(c2ccncc2S(=O)(=O)N2CCN(C)CC2)CC1`, the Potency entry is “inactive”.

In the case of `COC(=O)/C=C(\Oc1ccccc1)C1(O)CCCCC1`, the Potency result is “inactive”.

`NS(=O)(=O)c1ccc(N=Cc2ccc(Br)s2)cc1`: the Potency result was “inactive”.

`CSc1nnc2c(n1)OC(c1ccsc1)N(C(C)=O)c1ccccc1-2` (stereo not given): the Potency result is “inactive”.

As to `C[C@H]1CN([C@@H](C)CO)C(=O)CCCn2cc(nn2)CO[C@@H]1CN(C)S(=O)(=O)c1cccc(C#N)c1`, the Potency result is “inactive”.

In the case of `CC(=O)NC(C)(C)C1CC=C(C)/C(=N\O)C1` (stereo not given), the Potency result was “inactive”.

As to `Cc1cc(C)n2nc(C(=O)N(C)C(c3ccccc3)c3ccccc3)nc2n1`, the Potency entry is “inactive”.

As for `O=C(NCc1ccco1)c1ccc(CS(=O)(=O)Cc2ccc(F)cc2)o1`, the Potency entry was “inactive”.

For the molecule `COCC1CCCCN1C(=O)c1cc(COc2ccc(C)c(C)c2)on1` (stereo not given), the Potency entry is “inactive”.

These data come from PubChem BioAssay AID720707 (National Center for Advancing Translational Sciences (NCATS), 2013).
